Experimental data taken from PubChem BioAssay (NCATS).
Records with an inconclusive call do not appear. Activity calls are given as the source filed them. Unless noted, calls follow the shape of the dose curve; as a rule, active = well fitted curve in either direction with a large enough effect (not every such curve was filed as active); inconclusive = small, poorly fitted or top-dose-only effect, or another doubt; inactive = flat fitted curve, though single readings scatter.

Key:
[1] = molecular target: Lysosomal acid glucosylceramidase (Homo sapiens) (UniProt P04062); assay: Glucocerebrosidase-p2 (AID 348; in the data active = potency below about 10 µM; also: potency is read from the fitted curve at half-maximal effect); details: purified GBA, blue fluorogenic substrate, 40 min
Procedure, shortened: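 Compounds titrated from 0.6 nM upwards against 0.2 nM enzyme in pH 5.9 citric acid/KH2PO4, taurocholate, tween-20; blue fluorogenic substrate 80 uM, 40 min room temperature, stopped and read Ex 365/Em 440 for AC50.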

[2] = AP1 Signaling Pathway (AID 357); details: ME-180 AP-1-bla reporter, EGF-induced, beta-lactamase ratio, 5 h; at 7.69 µM (top of the series) unless noted;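 also: ME-180 reporter cells stimulated with EGF at its EC50 level; % is scaled to controls: 0 for no effect and ±100 for the full control effect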
Procedure, shortened: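 Cells are seeded overnight, exposed to compound titrations and an EC50 level of EGF for 5 hours at 37 °C, then loaded with CCF4 dye for 2.5 hours. Beta-lactamase activity under the AP-1 element is read as a blue/green ratio.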

[3] = molecular target: Cytochrome P450 1A2 (Homo sapiens) (UniProt P05177); assay: p450-cyp1a2 (AID 410; calls by dose curve; also: potency is read from the fitted curve at half-maximal effect;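 as to activity change, negative = inhibition: -100% = full effect of reference inhibitor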); details: recombinant CYP1A2, luciferin-ME demethylation, luminescence; series mostly up to 57 µM
Procedure, shortened: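 Inhibition was calculated relative to 57 uM furafylline (full inhibition). The reaction used human CYP1A2 at 20nM with Luciferin-ME at its Km, 100uM, driven by an NADPH-regenerating system for 60 min at room temperature.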

[4] = NFAT Signaling Pathway (AID 444); details: Jurkat NFAT-bla M1, carbachol, beta-lactamase ratio, 5 h; at 7.69 µM (top of the series) unless noted;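 also: carbachol stimulus at about its EC50 of 1 µM final; % is scaled to controls: 0 for no effect and ±100 for the full control effect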
Procedure, shortened: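 Jurkat cells with NFAT-driven β-lactamase reporter and co-expressed M1 receptor, stimulated with carbachol (final 1 uM, ~EC50), compound titration, 5 h at 37 °C. CCF4 loaded 1 h at RT; 460/530 nm ratio gave %activity and AC50.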

[5] = molecular target: Glucocorticoid receptor (Homo sapiens) (UniProt P04150); assay: GR-EFC Redistribution (AID 451; calls by dose curve; also: potency is read from the fitted curve at half-maximal effect); details: CHO-K1 GR-EFC translocation, beta-gal luminescence, 2 h
Procedure, shortened: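 CHO-K1 cells expressing nuclear EA and GR-ED fragments of b-gal; compounds titrated up to 46 uM final, 2 h at 37 C. GR nuclear translocation read as complemented b-gal luminescence after 1 h RT detection.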

[6] = molecular target: Mitogen-activated protein kinase 10 (Mus musculus) (UniProt Q61831); assay: JNK3 AlphaScreen Assay (AID 530); details: JNK3 lysate, c-Jun phosphorylation; series mostly up to 57.1 µM;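 also: kinase came from lysate of stimulated human HepG2 cells; signal reports phosphorylation of biotinylated GST-cJun 1-79 at Ser73 with 10 µM ATP; % is scaled to controls: 0 for no effect and ±100 for the full control effect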
Procedure, shortened: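 qHTS format: compounds tested as titrations against IL-1beta/TNF-alpha-activated HepG2 lysate JNK3 with biotin-GST-cJun substrate and 10 uM ATP at room temperature. Loss of anti-phospho-cJun AlphaScreen signal indicates inhibition.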

[7] = molecular target: 3',5'-cyclic-AMP phosphodiesterase 4B (Homo sapiens) (UniProt Q07343); assay: qHTS Assay for Inhibitors of PDE-IV (AID 607; active = well fitted activation curve with a large enough effect in the main read-out, with a control signal flat, not every such curve was filed as active; also: % of control where 0% means no effect); details: HEK293 ACTOne CNG channel cells, membrane potential fluorescence; series mostly up to 22.9 µM
Procedure, shortened: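 ACTOne HEK293 cells carry a modified cAMP-gated CNG channel and express endogenous PDE4; plated 1000 cells/well, compounds up to 22.9 uM final. Membrane-potential dye fluorescence (ex 535/em 590) was read; parental cells received 10 uM forskolin + 100 uM RO 20-1724.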

[8] = molecular target: Cytochrome P450 2C9 (Homo sapiens) (UniProt P11712); assay: qHTS Assay for Inhibitors and Substrates of Cytochrome P450 2C9 (AID 883; active = well fitted curve in the direction sought with a large enough effect; an effect the other way counts as inactive or inconclusive; also: potency is read from the fitted curve at half-maximal effect; nearly all actives have a fitted effect of over 60% in size); details: recombinant CYP2C9, luciferin-H luminescence, 60 min; series mostly up to 57.1 µM
Procedure, shortened: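 Human CYP2C9 (10nM) with Luciferin-H at 100uM (its KM) in 25mM KPO4; compound preincubated 10 min at 37C, then NADPH regeneration for 60 min at 37C. Luciferin read by luminescence after detection reagent; normalized to 57uM sulphaphenazole as full inhibition.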

[9] = molecular target: Cytochrome P450 2C19 (Homo sapiens) (UniProt P33261); assay: qHTS Assay for Inhibitors and Substrates of Cytochrome P450 2C19 (AID 899; active = well fitted curve in the direction sought with a large enough effect; an effect the other way counts as inactive or inconclusive; also: potency is read from the fitted curve at half-maximal effect; nearly all actives have a fitted effect of over 60% in size); details: recombinant CYP2C19, luciferin-H EGE luminescence; series mostly up to 57.1 µM
Procedure, shortened: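 5 nM human CYP2C19 with 10uM Luciferin-H EGE (at KM) in 50mM KPO4, compound preincubated 10 min at 37C, then NADPH regeneration for 60 min at 37C. Luciferin read by luminescence after detection reagent; normalized to 57uM ketoconazole as full inhibition.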

[10] = qHTS Assay for Identification of Small Molecule Agonists for Hypoxia Response Element Signaling Pathway (AID 914; active = well fitted activation curve with a large enough effect in the signal ratio, with a control signal flat, not every such curve was filed as active; the % refers to the signal ratio; also: potency is read from the fitted curve at half-maximal effect; as to activation: % of control where 0% means no effect); details: ME-180 HRE-bla reporter, beta-lactamase ratio, CoCl2, 17 h; activation: stronger effect = higher value
Procedure, shortened: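 Read-out: CCF4 FRET ratio of 460nm to 530nm emission (excitation 405nm) after 2.5 hours at room temperature, taken from HRE-bla ME-180 cells that had been exposed to compound and EC50 CoCl2 for 17 hours.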

[11] = qHTS Assay for Lipid Storage Modulators (AID 1519; calls by dose curve); details: Drosophila S3 cells, BODIPY lipid droplet/cell ratio, laser cytometry, cells loaded with oleic acid; for activity change, negative = inhibition: at 57.5 µM (top of the series)
Procedure, shortened: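 Cells seeded at 5,000 per well were treated with compounds over a concentration series and loaded with oleic acid (400 uM, as added). Lipid droplet fluorescence (488 nm excitation, 500-530 nm channel) was read by laser-scanning cytometry and normalized to 20 uM Triacsin C.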

[12] = Primary qHTS for small molecule stabilizers of the endoplasmic reticulum resident proteome: Secreted ER Calcium Modulated Protein (SERCaMP) assay (AID 1508630; active = well fitted curve in the direction sought with a large enough effect; an effect the other way counts as inactive or inconclusive; also: % is scaled to controls: 0 for no effect and ±100 for the full control effect); details: SH-SY5Y GLuc-SERCaMP (Gaussia luciferase released on ER calcium loss) secretion, thapsigargin, luminescence; series mostly up to 38.4 µM
Procedure, shortened: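 GLuc-SERCaMP-expressing SH-SY5Y cells, pretreated 16 h with compound, are challenged with thapsigargin to empty ER calcium stores; after 4 h, coelenterazine is added directly to the medium and luminescence is imaged.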

[13] = Stat Signaling Pathway (AID 446); details: ME-180 SIE beta-lactamase reporter, IL-6 stimulated, 5 h; at 7.69 µM (top of the series) unless noted
Procedure, shortened: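 ME-180 SIE-bla cells; overnight plating; cpd + IL-6 40 pM, 5 h, 37 C; LiveBLAzer 2.5 h RT; 460/530 nm emission ratio. Normalized to 300 pM IL-6 and 125 nM JAK inhibitor controls.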

[14] = molecular target: Glucocorticoid receptor (Homo sapiens) (UniProt P04150); assay: GR-GFP Redistribution (AID 450;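 active = compounds whose dose series gives a full or clear partial fitted curve of increased nuclear translocation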; also: potency is read from the fitted curve at half-maximal effect); details: U2OS GR-GFP nuclear translocation, laser cytometry, 2 h
[15] = molecular target: Cytochrome P450 3A4 (Homo sapiens) (UniProt P08684); assay: qHTS Assay for Activators of Cytochrome P450 3A4 (AID 885; active = well fitted curve in the direction sought with a large enough effect; an effect the other way counts as inactive or inconclusive; also: nearly all actives have a fitted effect of over 65% in size); details: recombinant CYP3A4, Luciferin-PPXE luminescence, 60 min; series mostly up to 57.1 µM
Procedure, shortened: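 20nM CYP3A4 + 25uM Luciferin-PPXE (=KM), 200mM KPO4; cpd 10 min RT; NADPH regen, 60 min RT; stop w/ detection buffer, 20 min; luminescence. Normalized to 57 uM ketoconazole.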

[16] = Confirmation and Secondary Assay for Modulators of Hemoglobin Beta Chain Splicing at IVS2 654 locus (AID 910; active = well fitted curve in the direction sought with a large enough effect; an effect the other way counts as inactive or inconclusive;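 also: HeLa cells stably carrying EGFP split by mutant beta-globin IVS2-654 intron; % of control where 0% means no effect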); details: HeLa EGFP-654 splicing reporter, GFP fluorescence, 48 h; series mostly up to 38.3 µM
Procedure, shortened: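 HeLa cells stably expressing EGFP interrupted by β-globin IVS2-654 intron, seeded overnight in Opti-MEM/2% FCS, then treated 2 days at 37 °C. Restored splicing read as total peak GFP intensity per well by laser scanning cytometry (488 nm excitation, 500–520 nm emission); 500 nM antisense PNA as control.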

[17] = Confirmation and Secondary Assay for Modulators of Hemoglobin Beta Chain Splicing at IVS2 705 locus (AID 930; active = well fitted curve in the direction sought with a large enough effect; an effect the other way counts as inactive or inconclusive;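 also: HeLa cells stably expressing the EGFP-705 splicing reporter; GFP fluorescence per well restored by corrected splicing of the IVS2-705 intron in EGFP; % of control where 0% means no effect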); details: HeLa EGFP-705 splicing reporter, GFP fluorescence, 48 h; series mostly up to 38.3 µM
Procedure, shortened: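 HeLa EGFP-705 reporter; 500 cells/well, o/n 37C 5% CO2; cpd 2 d; 488 ex/500-520 em laser scan; total peak GFP intensity/well. Ref: 500 nM […] antisense PNA.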

[18] = molecular target: Ubiquitin carboxyl-terminal hydrolase 1 (Homo sapiens) (UniProt O94782); assay: Inhibitors of USP1/UAF1: Pilot qHTS (AID 504865; active = well fitted curve in the direction sought with a large enough effect; an effect the other way counts as inactive or inconclusive;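 also: rhodamine fluorescence freed from ubiquitin-rhodamine substrate followed over time; top concentration of the series differs between compounds; % is scaled to controls: 0 for no effect and ±100 for the full control effect; nearly all actives have a fitted effect of over 35% in size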); details: purified USP1/UAF1, Ub-rhodamine cleavage fluorescence; series mostly up to 54.9 µM
Procedure, shortened: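 In 50mM HEPES pH 7.8 containing 0.5mM EDTA, 1mM TCEP, 0.1 mg/ml BSA and 0.01% Tween-20, 1nM USP1/UAF1 is exposed to compound for 15 min, then Ub-Rho (150nM final) is added and fluorescence is read over time.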

[19] = measured here: cell count channel max response
[20] = measured here: lipid channel max response

Sequence of Glucocorticoid receptor (Homo sapiens) (P04150 whole entry, looked up, the tested form may be a part): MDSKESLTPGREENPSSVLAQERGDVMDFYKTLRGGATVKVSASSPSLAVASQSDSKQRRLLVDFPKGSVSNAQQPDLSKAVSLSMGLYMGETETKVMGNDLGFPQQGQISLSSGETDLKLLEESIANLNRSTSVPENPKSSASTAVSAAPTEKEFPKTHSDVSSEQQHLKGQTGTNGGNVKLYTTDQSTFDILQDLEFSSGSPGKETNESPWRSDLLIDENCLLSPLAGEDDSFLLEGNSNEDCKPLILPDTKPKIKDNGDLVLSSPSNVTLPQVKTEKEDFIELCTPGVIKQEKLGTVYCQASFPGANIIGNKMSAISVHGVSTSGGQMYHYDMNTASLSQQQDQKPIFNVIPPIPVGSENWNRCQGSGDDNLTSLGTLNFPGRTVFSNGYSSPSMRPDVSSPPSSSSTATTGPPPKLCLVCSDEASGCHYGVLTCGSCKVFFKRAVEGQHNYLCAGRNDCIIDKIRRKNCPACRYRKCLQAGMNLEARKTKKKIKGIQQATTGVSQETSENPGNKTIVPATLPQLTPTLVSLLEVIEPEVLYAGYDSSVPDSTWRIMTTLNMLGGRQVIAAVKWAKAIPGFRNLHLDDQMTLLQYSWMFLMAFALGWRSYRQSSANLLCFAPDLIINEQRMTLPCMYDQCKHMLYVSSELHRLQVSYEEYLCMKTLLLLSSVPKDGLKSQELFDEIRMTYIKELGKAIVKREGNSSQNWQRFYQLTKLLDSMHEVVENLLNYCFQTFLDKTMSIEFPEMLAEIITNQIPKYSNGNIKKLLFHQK
Sequence of Lysosomal acid glucosylceramidase (Homo sapiens) (P04062 whole entry, looked up): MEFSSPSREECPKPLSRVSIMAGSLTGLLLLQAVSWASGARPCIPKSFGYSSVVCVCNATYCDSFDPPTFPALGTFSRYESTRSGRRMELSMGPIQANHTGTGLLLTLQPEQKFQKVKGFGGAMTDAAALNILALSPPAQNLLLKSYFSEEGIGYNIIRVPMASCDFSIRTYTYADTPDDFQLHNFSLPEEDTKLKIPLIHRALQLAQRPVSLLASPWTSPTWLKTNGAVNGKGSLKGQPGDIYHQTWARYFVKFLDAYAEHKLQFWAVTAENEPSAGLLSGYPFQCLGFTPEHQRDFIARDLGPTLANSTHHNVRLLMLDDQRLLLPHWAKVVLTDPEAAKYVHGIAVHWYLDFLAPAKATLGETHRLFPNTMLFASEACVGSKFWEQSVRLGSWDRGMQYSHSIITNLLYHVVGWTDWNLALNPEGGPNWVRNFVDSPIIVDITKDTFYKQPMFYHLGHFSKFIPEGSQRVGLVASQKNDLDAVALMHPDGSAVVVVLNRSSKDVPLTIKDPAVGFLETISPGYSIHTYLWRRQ
Sequence of 3',5'-cyclic-AMP phosphodiesterase 4B (Homo sapiens) (Q07343 whole entry, looked up): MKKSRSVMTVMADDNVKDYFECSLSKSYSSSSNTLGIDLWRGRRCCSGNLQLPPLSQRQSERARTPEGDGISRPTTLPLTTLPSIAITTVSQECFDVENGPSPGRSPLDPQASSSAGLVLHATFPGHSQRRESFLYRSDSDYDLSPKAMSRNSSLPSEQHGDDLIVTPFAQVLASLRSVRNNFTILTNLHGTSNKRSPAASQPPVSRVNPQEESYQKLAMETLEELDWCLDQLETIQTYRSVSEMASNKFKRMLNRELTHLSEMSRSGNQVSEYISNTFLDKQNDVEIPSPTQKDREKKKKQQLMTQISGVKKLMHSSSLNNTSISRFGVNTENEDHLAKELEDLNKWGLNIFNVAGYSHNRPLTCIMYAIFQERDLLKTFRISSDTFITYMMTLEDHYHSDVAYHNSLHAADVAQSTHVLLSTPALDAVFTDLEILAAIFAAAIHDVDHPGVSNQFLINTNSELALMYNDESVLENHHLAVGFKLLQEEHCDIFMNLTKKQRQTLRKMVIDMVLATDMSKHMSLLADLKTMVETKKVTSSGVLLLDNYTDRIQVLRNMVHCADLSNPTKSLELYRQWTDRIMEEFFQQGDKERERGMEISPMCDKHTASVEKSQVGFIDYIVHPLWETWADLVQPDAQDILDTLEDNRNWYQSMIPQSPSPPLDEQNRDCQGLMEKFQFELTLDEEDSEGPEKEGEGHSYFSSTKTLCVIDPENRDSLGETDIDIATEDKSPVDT
Sequence of Cytochrome P450 3A4 (Homo sapiens) (P08684 whole entry, looked up): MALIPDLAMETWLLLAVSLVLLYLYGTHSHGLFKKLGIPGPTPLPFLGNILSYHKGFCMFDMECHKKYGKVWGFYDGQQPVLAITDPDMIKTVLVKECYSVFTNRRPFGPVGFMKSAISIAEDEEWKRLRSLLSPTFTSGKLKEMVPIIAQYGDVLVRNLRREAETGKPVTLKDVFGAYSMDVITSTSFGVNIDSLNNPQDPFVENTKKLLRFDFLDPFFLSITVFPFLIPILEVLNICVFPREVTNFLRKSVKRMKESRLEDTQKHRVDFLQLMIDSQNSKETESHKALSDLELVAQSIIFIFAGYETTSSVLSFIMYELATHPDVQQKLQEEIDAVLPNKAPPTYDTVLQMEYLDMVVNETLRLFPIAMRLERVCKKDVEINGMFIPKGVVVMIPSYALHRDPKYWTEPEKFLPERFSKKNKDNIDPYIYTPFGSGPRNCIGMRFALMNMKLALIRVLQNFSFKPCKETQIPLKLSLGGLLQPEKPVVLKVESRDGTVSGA
Sequence of Cytochrome P450 1A2 (Homo sapiens) (P05177 whole entry, looked up): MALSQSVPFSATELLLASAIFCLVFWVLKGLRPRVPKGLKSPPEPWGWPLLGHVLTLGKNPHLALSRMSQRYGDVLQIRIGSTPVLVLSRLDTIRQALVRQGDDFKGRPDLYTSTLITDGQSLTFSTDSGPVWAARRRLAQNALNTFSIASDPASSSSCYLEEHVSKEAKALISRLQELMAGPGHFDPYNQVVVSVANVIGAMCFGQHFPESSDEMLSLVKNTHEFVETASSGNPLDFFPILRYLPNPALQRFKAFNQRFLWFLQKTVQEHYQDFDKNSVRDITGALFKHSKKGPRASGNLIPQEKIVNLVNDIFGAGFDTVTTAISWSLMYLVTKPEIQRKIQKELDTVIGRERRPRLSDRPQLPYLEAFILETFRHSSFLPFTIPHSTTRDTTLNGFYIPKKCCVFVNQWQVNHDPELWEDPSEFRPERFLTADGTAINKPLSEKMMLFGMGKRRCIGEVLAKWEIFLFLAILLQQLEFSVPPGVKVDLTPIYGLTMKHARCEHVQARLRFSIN
Sequence of Ubiquitin carboxyl-terminal hydrolase 1 (Homo sapiens) (O94782 whole entry, looked up): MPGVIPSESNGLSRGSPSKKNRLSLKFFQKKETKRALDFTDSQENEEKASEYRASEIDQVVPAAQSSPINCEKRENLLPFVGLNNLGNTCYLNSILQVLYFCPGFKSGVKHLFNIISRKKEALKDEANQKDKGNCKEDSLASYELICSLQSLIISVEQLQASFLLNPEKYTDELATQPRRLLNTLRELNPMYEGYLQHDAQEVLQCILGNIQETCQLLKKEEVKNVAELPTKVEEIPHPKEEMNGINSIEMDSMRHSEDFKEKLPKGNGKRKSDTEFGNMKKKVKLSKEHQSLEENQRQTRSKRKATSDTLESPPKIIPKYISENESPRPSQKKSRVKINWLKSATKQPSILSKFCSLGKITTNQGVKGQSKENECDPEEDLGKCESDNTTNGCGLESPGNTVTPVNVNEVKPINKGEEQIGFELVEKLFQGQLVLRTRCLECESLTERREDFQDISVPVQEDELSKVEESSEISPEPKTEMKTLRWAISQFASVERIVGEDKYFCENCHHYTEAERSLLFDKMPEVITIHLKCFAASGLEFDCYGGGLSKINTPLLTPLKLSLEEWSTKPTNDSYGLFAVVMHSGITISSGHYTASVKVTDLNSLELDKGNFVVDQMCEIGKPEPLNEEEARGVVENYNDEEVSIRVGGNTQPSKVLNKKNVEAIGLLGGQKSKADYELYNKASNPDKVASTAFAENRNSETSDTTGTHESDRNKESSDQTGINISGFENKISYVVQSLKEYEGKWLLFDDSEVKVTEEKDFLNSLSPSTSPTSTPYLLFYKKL
Sequence of Cytochrome P450 2C9 (Homo sapiens) (P11712 whole entry, looked up): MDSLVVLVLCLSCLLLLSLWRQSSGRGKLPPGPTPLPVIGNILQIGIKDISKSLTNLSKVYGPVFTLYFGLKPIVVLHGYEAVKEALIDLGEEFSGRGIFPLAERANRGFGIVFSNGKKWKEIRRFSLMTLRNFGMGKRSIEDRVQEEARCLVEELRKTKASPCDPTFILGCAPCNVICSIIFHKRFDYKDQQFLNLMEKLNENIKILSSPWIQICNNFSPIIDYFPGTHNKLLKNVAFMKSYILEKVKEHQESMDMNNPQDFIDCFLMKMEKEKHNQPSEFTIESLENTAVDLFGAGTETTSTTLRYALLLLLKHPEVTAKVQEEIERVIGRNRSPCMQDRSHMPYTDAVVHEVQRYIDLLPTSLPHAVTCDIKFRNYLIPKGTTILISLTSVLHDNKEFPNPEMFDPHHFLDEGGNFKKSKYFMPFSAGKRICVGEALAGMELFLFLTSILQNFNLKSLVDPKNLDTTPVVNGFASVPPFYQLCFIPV
Sequence of Cytochrome P450 2C19 (Homo sapiens) (P33261 whole entry, looked up): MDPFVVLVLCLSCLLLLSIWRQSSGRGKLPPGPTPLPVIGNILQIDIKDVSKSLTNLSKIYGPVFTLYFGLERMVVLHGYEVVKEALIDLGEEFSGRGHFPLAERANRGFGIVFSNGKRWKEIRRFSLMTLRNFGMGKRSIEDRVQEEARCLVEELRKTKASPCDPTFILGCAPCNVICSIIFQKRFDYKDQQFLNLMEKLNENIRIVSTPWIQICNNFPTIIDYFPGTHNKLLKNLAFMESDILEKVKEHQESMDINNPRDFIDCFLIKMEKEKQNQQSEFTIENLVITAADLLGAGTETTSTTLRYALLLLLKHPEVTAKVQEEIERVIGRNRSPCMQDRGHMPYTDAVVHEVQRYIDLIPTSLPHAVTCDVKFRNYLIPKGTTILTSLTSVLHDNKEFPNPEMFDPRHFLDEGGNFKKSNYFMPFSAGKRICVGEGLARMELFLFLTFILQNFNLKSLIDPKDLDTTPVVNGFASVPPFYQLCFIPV

CS(=O)(=O)N1CCC2(CCCN(c3ccncc3)C2)CC1
17.1%: max response [11, 19]
26.8%: max response [11, 20]
active: Potency [8] 0.0794 µM | Potency [9] 1.26 µM
inactive: Potency [1] > 11.4 µM | activity change, negative = inhibition [2] 10.1% | Potency [3] | activity change, negative = inhibition [4] -14.2% | Potency [5] > 46 µM | outcome [6] | Potency [7] | activation [10] 20.8% | activity change, negative = inhibition [11] 4.5% | Potency [12]

Cc1noc(C)c1-c1cc(Nc2ccc(F)cc2)ncn1
10.9%: max response [11, 20]
inactive: Potency [1] > 11.4 µM | activity change, negative = inhibition [2] -7.8% | activity change, negative = inhibition [4] -15.1% | activity, negative = inhibition [13] 3.16% | Potency [14] > 46 µM | Potency [5] > 46 µM | outcome [6] | Potency [7] | Potency [15] | outcome [16] | outcome [17] | activity change, negative = inhibition [11] 8.49% | Potency [18] | Potency [12]
3.61%: max response [11, 19]

N#CCCn1c(=O)c(-c2cccs2)nc2cnc(OCc3ccccc3)nc21
1.75%: max response [11, 20]
inactive: Potency [1] > 11.4 µM | activity change, negative = inhibition [2] 9.62% | activity change, negative = inhibition [4] 6.28% | Potency [5] > 46 µM | outcome [6] | Potency [7] | activity change, negative = inhibition [11] -2.65% | Potency [12]
0.666%: max response [11, 19]
active: Potency [3] 3.98 µM | Potency [10] 3.16 µM

CS(=O)(=O)Nc1cccc(-c2nccc(NCc3ccccc3)n2)c1
-0.959%: max response [11, 19]
4.33%: max response [11, 20]
inactive: Potency [1] > 11.4 µM | activity change, negative = inhibition [2] -20% | activity change, negative = inhibition [4] -4.2% | activity, negative = inhibition [13] -11.8% | Potency [14] > 46 µM | Potency [5] > 46 µM | outcome [6] | Potency [7] | outcome [16] | outcome [17] | activity change, negative = inhibition [11] 6.93% | Potency [18] | Potency [12]

CS(=O)(=O)N1CCC[C@@]2(CCN(c3ccccn3)C2)C1
2.21%: max response [11, 20]
inactive: Potency [1] > 11.4 µM | activity change, negative = inhibition [2] -9.92% | activity change, negative = inhibition [4] -19.3% | activity, negative = inhibition [13] -8.41% | Potency [5] > 46 µM | outcome [6] | Potency [7] | Potency [15] | activity change, negative = inhibition [11] 2.29% | Potency [12]
-1.27%: max response [11, 19]
